Results: PubChem BioAssay AID1117361 (Southern Research Institute, 2015)
About 900 (25%) of roughly 3,600 compounds were called active. Not all results are given here. Results with a measured potency or affinity are listed apart. Unmarked numbers belong to inactive results. How the calls were made is not given here.

target: Protein Tat (Human immunodeficiency virus type 1 group M subtype B (isolate HXB2)) (UniProt P04608); test: HIV-1 Tat–TAR interaction blockers – biochemical, fluorescence polarization, FAM-labeled TAR RNA, counter-screen for Vif-APOBEC3G degradation inhibitor project, dose response (AID 1117361); conditions: Tat-TAR RNA binding; series mostly up to 100 µM; inhibition: at the top concentration

Compound | outcome | inhibition
O=C(CSc1nnc2n(C3CCCCC3)c(=O)c3ccccc3n12)OC1CCCCC1 | inactive | –
Cc1cc(Cl)c(S(=O)(=O)NCc2cccnc2)cc1OCC(=O)NC1CCCCC1 | inactive | –
O=S(=O)(c1cccs1)n1nnc2ccccc21 | inactive | –
COc1cc(-c2nnc(SCc3cc(=O)oc4cc(O)c(O)cc34)o2)cc(OC)c1OC | – | 1.67%
C=C(c1ccc(OCCO)cc1)c1ccc(OCCO)cc1 | – | 12.8%
CC(=O)N1CCN(c2ccc(NC(=O)COc3ccc(Cl)cc3Cl)cc2)CC1 | – | 8.87%
Cc1nc2ccc(NS(=O)(=O)c3ccc(F)cc3F)cc2s1 | inactive | –
CC1(C)C/C(=C(/C#N)C(N)=O)CCO1 | – | 8.11%
COc1cc2c(cc1OC)C(C(=O)O)C(c1cc(Br)c(O)c(OC)c1)N(C)C2=O (stereo not drawn) | – | 0.68%
Cc1sc2ncnc(OCC(=O)NCC3CCCO3)c2c1C (stereo not drawn) | – | 10.1%
CN(Cc1ccccc1)C(=O)C1CCCN1S(=O)(=O)c1ccc2c(c1)n(C)c(=O)c(=O)n2C (stereo not drawn) | inactive | –
O=C(NCCSCc1ccccc1)c1ccc(C2SCC(=O)N2Cc2ccccc2)cc1 (stereo not drawn) | inactive | –
CCCn1nc(Oc2nc(SC)nc(N(C)C)n2)ccc1=O | inactive | –
O=C(Nn1cnnc1)c1cc(-c2cccc(Br)c2)nc2ccccc12 | inactive | –
COc1ccc2nc(-c3ccccc3)cc(C(=O)OCC(=O)N3CC(C)OC(C)C3)c2c1 (stereo not drawn) | inactive | –
CC(C)OP(=O)(OC(C)C)C(O)c1ccc(N(C)C)cc1 (stereo not drawn) | – | 7.42%
Cc1oc(/N=C/c2cccc3ccccc23)c(C#N)c1C | – | 3.67%
O=C1C=C(c2c(O)ccc3ccccc23)c2ccccc2C1=O | – | 3.01%
COc1ccc(CCN2CC(C(=O)NCC(c3ccccc3)N(C)C)CC2=O)cc1OC (stereo not drawn) | inactive | –
COc1cc2c(cc1OC)C(C)N(C(=O)c1cc3n(n1)C(C(F)(F)F)CC(c1ccco1)N3)CC2 (stereo not drawn) | – | 14.9%
Cc1[nH]c(=O)[nH]c(=O)c1S(=O)(=O)N1CCCC(C(=O)NCCc2ccccc2)C1 (stereo not drawn) | inactive | –
CCC(C)[C@H](NC(=O)N1CCCC1)C(=O)O (stereo partly drawn) | – | 3.38%

Compound | outcome | inhibition
CCOC(=O)c1[nH]nc(-c2c(O)cc(C)cc2O)c1-c1csc(C)n1 | – | 4.95%
CC(=O)N1CCc2cc(S(=O)(=O)NC(C(=O)NC3CCCc4ccccc43)C(C)C)ccc21 (stereo not drawn) | – | 6.14%
Cc1nc2ccc(S(=O)(=O)NC(C(=O)N3CCC(C)CC3)C(C)C)cc2s1 (stereo not drawn) | – | 0.68%
COC(=O)C1CCCN1S(=O)(=O)c1ccc2ccccc2c1 (stereo not drawn) | inactive | –
Cc1ccc(Nc2nc3ccccc3nc2-n2nc(C)cc2C)cc1 | inactive | –
Cc1cc(SCC(=O)Nc2ccccc2C)nc(C)n1 | – | 8.78%
Cc1c(Cl)cccc1NC(=O)CSc1nnc(C)n1-c1ccccc1 | inactive | –
COCCn1c(SCC(=O)Nc2cccc(C)n2)nnc1-c1ccco1 | inactive | –
Cc1cccc(NC(=O)CSc2nnc(-c3ccccc3C)o2)c1 | – | 4.77%
Cc1nc(SCC(=O)Nc2ccnc3ccccc23)n[nH]1 | – | 11.6%
CC(C)Cn1c(SCC(=O)Nc2cccnc2Cl)nnc1-c1ccco1 | – | 1%
CCC1(C)Cc2c(sc(NC(=O)CCC(=O)O)c2C#N)CO1 (stereo not drawn) | – | 4.09%
CCCSc1nc2c(cnn2-c2ccc(C)cc2)c(=O)[nH]1 | inactive | –
CCCCc1cc(C(=O)Cc2ccccn2)c(O)cc1O | – | 8.35%
CC(C)NC(=O)c1ccc(COCC(F)(F)C(F)F)cc1 | inactive | –
CN(C)CCOCCSc1ccc(Cl)cc1 | inactive | –
CC(C)(NO)/C(=N\O)c1ccccc1 | – | 6.14%
Cc1cc(Nc2ccc(Br)cc2)n2nc(C)nc2n1 | inactive | –
CCc1cc2c(N3CCCCC3)ncnc2s1 | inactive | –
CCOc1ccc(Nc2nc(Cc3nnc(SCC(=O)NCC4CCCO4)n3C)cs2)cc1 (stereo not drawn) | inactive | –
CCOC(=O)c1c(C)[nH]c(C(=O)OCC(=O)N2c3ccccc3CC2C)c1C (stereo not drawn) | – | 7.5%
S=C(Nc1cccc(Cl)c1)NC1CCCCC1 | – | 3.41%

Compound | outcome | inhibition
CC(=O)N1CCc2cc(S(=O)(=O)NCCC(=O)Nc3cccc(C)c3C)ccc21 | – | 10.9%
O=C(NNC(=O)c1ccccc1F)c1cccc(-n2cccc2)c1 | inactive | –
CC1CCc2[nH]c3ccc(C(=O)N(C)CC(=O)Nc4ccc(F)cc4)cc3c2C1 (stereo not drawn) | inactive | –
Cn1nnc(NC(=O)c2cccc(F)c2)n1 | – | 5.46%
CC(=O)c1cccc(NC(=O)c2cnn3ccccc23)c1 | – | 4.77%
CC(=O)Nc1ccc(NC(=O)CN(c2cccc(C(C)=O)c2)S(C)(=O)=O)cc1 | inactive | –
CCN(CC)C(=O)NCc1c(C)cc(C)cc1C | inactive | –
Cc1ccc(-n2[nH]c(=O)c3cccnc32)cc1 | inactive | –
O=C(Nc1ccc(Cl)c(-c2nc3ccccc3[nH]2)c1)c1cccnc1 | – | 3.41%
CCCCCCN(C(=O)CCCCCN1C(=O)NC(c2ccc(C(C)(C)C)cc2)C(C(=O)OCc2ccccc2)=C1C)C(C(=O)NCCCC)c1ccc(OCC(=O)OC)c(C(=O)OC)c1 (stereo not drawn) | – | 0.82%
CCOC(CNC(=O)C(=O)Nc1cc2c3c(c1)CC(=O)N3CCC2)OCC | – | 0.33%
CCOC(=O)C1CCN(S(=O)(=O)c2cccc(-c3cn4cccc(C)c4n3)c2)CC1 | – | 2.7%
C/C(=N\n1c(C)nc2ccccc2c1=O)c1ccc(C)o1 | inactive | –
COc1ccc(C(=O)CSc2n[nH]c(N)n2)cc1 | – | 0.68%
CCOC(=O)c1sc(-c2ccccc2)cc1NC(=O)CSc1nnnn1C | inactive | –
Cc1cc(C(=O)N2CCN(C/C=C/c3ccccc3)CC2)cs1 | – | 6.76%
CC1=C(C(=O)N2CCCCC2)C2(CCC(C)CC2)OC1=O (stereo not drawn) | – | 2.03%
COc1ccc(OC)c(S(=O)(=O)Nc2cnc3ccccc3c2)c1 | – | 4.09%
COc1ccc(NS(=O)(=O)c2cccc(Cl)c2Cl)cc1S(=O)(=O)N1CCCCC1 | – | 4.77%
COC(=O)CN1C(=O)C(O)=C(C(C)=O)C1c1ccc([N+](=O)[O-])cc1 (stereo not drawn) | – | 2.73%
CC1(c2ccccc2)NC(=O)N(CC(=O)Nc2cccc(C#N)c2)C1=O (stereo not drawn) | – | 0.7% [at 50 µM]
O=C(CCc1ccccc1)Nc1ccc2c(c1)OCCO2 | inactive | –

Compound | outcome | inhibition
CS(=O)(=O)N1CCC(C(=O)Nc2ccccc2)CC1 | inactive | –
COc1ccccc1N(CC(=O)NC(C)C)S(=O)(=O)c1cccs1 | inactive | –
CC(C)c1nnc(NC(=O)CCC(=O)NCc2ccco2)s1 | – | 0.68%
O=C(Nc1ccncc1)C1CCN(S(=O)(=O)c2c(Cl)cccc2Cl)CC1 | – | 6.35%
O=C(CN1CCCCC1)Nc1nnc(-c2ccccc2)s1 | – | 0.68%
O=C(Nc1cc(Cl)ccn1)C1CCN(S(=O)(=O)c2cccs2)CC1 | – | 8.78%
CC(=O)C1=C(N2CCCCC2)CCC1=O | – | 4.73%
Cc1ccc(CNC(=O)CN(c2cccc([N+](=O)[O-])c2)S(C)(=O)=O)cc1 | inactive | –
CCCn1[nH]cc(SC)c(=O)c1=O | inactive | –
O=c1c(N=Nc2ccc(O)cc2)c(-c2ccccc2)[nH]n1-c1ccc([N+](=O)[O-])cc1 | – | 3.3%
CC(SC1=NCCS1)C(=O)Nc1nnc(-c2ccc(Cl)cc2)s1 (stereo not drawn) | inactive | –
CCn1cc(S(=O)(=O)CC(=O)Nc2ccc(OC)cc2)c2ccccc21 | – | 0.68%
COc1cc(C(=O)Nc2ccc(S(=O)(=O)NC(C)C)cc2)cc(OC)c1OC | – | 6.82%
C#Cc1ccc([C@H]2C=C(C(=O)N3CCOCC3)O[C@@H](OCc3ccc(CO)cc3)C2)cc1 | inactive | –
COc1ccccc1C(=O)Nc1cccc(-c2cn3ccsc3n2)c1 | – | 4.05%
O=C(OCn1ncc(Br)c(Br)c1=O)c1ccc(F)cc1 | – | 1.35%
C=CCc1ccc(OCCCCN2CC(C)OC(C)C2)c(OC)c1 (stereo not drawn) | – | 7.5%
O=C(NCCCN1CCOCC1)C1(c2ccccc2)CCCC1 | inactive | –
Cc1ccc(C(=O)Oc2ccc(Cl)c3cccnc23)cc1[N+](=O)[O-] | – | 0.68%
Oc1c(CN2CCOCC2)cc(CN2CCOCC2)c(O)c1O | – | 1%
COc1ccc(C(=O)Oc2c(CN3CCOCC3)cc(Cl)c3cccnc23)cc1 | inactive | –
O=[N+]([O-])c1cc(CN2CCN(c3cccc(C(F)(F)F)c3)CC2)c2cccnc2c1O | – | 1.65%

Compound | outcome | inhibition
Cc1[nH]c2ccccc2c1C1=CC(=O)C=CC1=O | inactive | –
CC[n+]1c(/C=C2/C=C(C)CC(C)(C)C2)sc2ccc(OC)cc21 | – | 3.01%
Cc1nn(CC(=O)NC2CC2)c(C)c1S(=O)(=O)N(C)C | inactive | –
C/C(N)=C(/C#N)C(=O)CSc1nnc(Nc2c(C)cccc2C)s1 | – | 15%
CC(Oc1ccc(Cl)cc1)c1ccnn1S(C)(=O)=O (stereo not drawn) | – | 2.73%
CC(=O)Nc1cc(NC(C)=O)cc(C(=O)N2CCCC3CCCCC32)c1 (stereo not drawn) | – | 26.4%
CCC(=O)Nc1ccc(S(=O)(=O)NC[C@H]2O[C@@H](n3cc(C)c(=O)[nH]c3=O)C[C@@H]2O)cc1 | inactive | –
CCOC(=O)CSc1nnc(-c2ccccc2NC(=O)c2ccccc2)o1 | – | 1.36%
O=C(NCc1cn2ccccc2n1)c1ccc2c(c1)OCO2 | – | 0.68%
Cn1ncc2c(Nc3ccc4ccccc4c3)ncnc21 | – | 1.36%
CCC(C)N1C(=O)S/C(=C/c2ccc(Sc3nc4ccccc4[nH]3)o2)C1=O (stereo not drawn) | inactive | –
COc1cccc(-c2cc(C(=O)Nc3cnn(Cc4ccccc4C)c3)no2)c1 | – | 7.43%
Cc1ccc(S(=O)(=O)N2CCN(C(C(=O)Nc3ccc(F)cc3)c3ccccc3)CC2)cc1 (stereo not drawn) | – | 2.05%
CC(C)c1ccc(NC(=O)C(c2ccccc2)N2CCC3(CC2)OCCO3)cc1 (stereo not drawn) | – | 0.68%
Cc1[nH]c2ccccc2c1C(=O)Cn1c(=O)oc2ccccc21 | – | 4.73%
O=C(CCC(=O)OCC(=O)c1ccc(F)cc1)NC1CCCCC1 | – | 0.68%
CCOC(=O)C1=C(CSc2nc(C)ccc2C#N)OC(N)=C(C#N)C1c1cccc(OC)c1OC (stereo not drawn) | – | 3.41%
COc1ccc(N(CC(=O)NCc2ccccc2C)S(=O)(=O)c2ccc(C)cc2)cc1OC | – | 3.01%
O=C(CN(c1ccc(F)cc1)S(=O)(=O)c1ccc2c(c1)OCCO2)NCc1ccccn1 | – | 15.5%
NNC(=O)c1ccc(N2CCc3ccccc32)c([N+](=O)[O-])c1 | inactive | –
